Results published in PubChem BioAssay AID1159580 (chemical genetic matrix, 2015).
Among all 5,500 compounds or so, about 2,000 (36%) were called active. Another 18% or so got no clear call; they are omitted. No stated cut-off is given here; in the data, active means normalized growth mostly below about 0.91 (no sharp cut-off); inconclusive means no clear call, values can overlap the other calls; inactive means mostly above about 0.92. Some of the results follow.

Experiment: chemical genetic growth profiling, strain panel (AID 1159580);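 further: tested at 20 µM; growth read once vehicle control cultures reached saturation at 30 °C; 1 = growth at the plate median or of vehicle wells; lower values mean less growth of the strain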
Conditions: S. cerevisiae deletion strains, growth OD
[1] = locus YHR030C, strain SLT2, active compounds read low
[2] = locus YJL095W, strain BCK1, active compounds read low
[3] = locus YMR307W, strain GAS1, active compounds read low

Measured: normalized growth

CCN(CC)CCNC(=O)c1ccc(NC(C)=O)cc1
inactive: locus YAL040C, strain CLN3, active compounds read low 0.985 | locus YDR150W, strain NUM1, active compounds read low 0.975 | locus YER002W, strain NOP16, active compounds read low 0.969 | locus YGR078C, strain PAC10, active compounds read low 0.985 | locus YGR229C, strain SMI1, active compounds read low 1.01 | [1] 0.999 | locus YHR079C, strain IRE1, active compounds read low 1.03 | [2] 1.02 | locus YJR066W, strain TOR1, active compounds read low 0.971 | locus YLR113W, strain HOG1, active compounds read low 1.03 | [3] 1.01 | locus YNL175C, strain NOP13, active compounds read low 0.983 | locus YNL183C, strain NPR1, active compounds read low 0.959 | locus YNL197C, strain WHI3, active compounds read low 0.984 | locus YNL224C, strain SQS1, active compounds read low 1.01 | locus YOR083W, strain WHI5 (second series), active compounds read low 0.979 | locus YOR231W, strain MKK1, active compounds read low 1.04 | locus YPL256C, strain CLN2, active compounds read low 1.08

Nc1ccc(C(=O)O)c(O)c1 (tested in a mixture with another compound)
inactive: locus YBR021W, strain FUR4, active compounds read low 1 | locus YBR229C, strain ROT2, active compounds read low 0.988 | locus YCL029C, strain bik1, active compounds read low 0.993 | locus YDL035C, strain GPR1, active compounds read low 0.989 | locus YDL074C, strain BRE1, active compounds read low 1.01 | locus YDL101C, strain DUN1, active compounds read low 0.995 | locus YDL134C, strain PPH21, active compounds read low 0.994 | locus YDL185W, strain tfp1, active compounds read low 0.993 | locus YDL192W, strain arf1, active compounds read low 0.988 | locus YDR101C, strain arx1, active compounds read low 1.02 | locus YDR162C, strain NBP2, active compounds read low 0.995 | locus YDR318W, strain mcm21, active compounds read low 0.992 | locus YDR388W, active compounds read low 0.981 | locus YDR502C, strain sam2, active compounds read low 1.02 | locus YEL061C, strain CIN8, active compounds read low 0.994 | locus YER110C, active compounds read low 0.976 | locus YER155C, strain BEM2, active compounds read low 0.999 | locus YER167W, strain BCK2, active compounds read low 0.985 | locus YGL078C, strain dbp3, active compounds read low 0.992 | locus YGL086W, strain mad1, active compounds read low 1.03 | locus YGL248W, strain PDE1, active compounds read low 0.994 | locus YGR135W, strain pre9, active compounds read low 0.945 | locus YGR252W, strain gcn5, active compounds read low 0.963 | [1] 0.993 | locus YHR079C, strain IRE1 (second series), active compounds read low 0.98 | locus YHR094C, strain hxt1, active compounds read low 0.977 | locus YHR129C, strain ARP1, active compounds read low 0.998 | locus YHR200W, strain rpn10, active compounds read low 0.988 | locus YIL066C, strain RNR3, active compounds read low 0.996 | locus YIL073C, strain SPO22, active compounds read low 1.01 | locus YIL125W, strain kgd1, active compounds read low 0.988 | locus YIR030C, strain dcg1, active compounds read low 0.979 | [2] 1.02 | locus YJL134W, strain LCB3, active compounds read low 0.994 | locus YJL168C, strain set2, active compounds read low 0.976 | locus YJL187C, strain SWE1 (second series), active compounds read low 1.01 | locus YJR043C, strain POL32, active compounds read low 0.981 | locus YJR075W, strain HOC1, active compounds read low 0.988 | locus YKL009W, strain mrt4, active compounds read low 1 | locus YKL068W, active compounds read low 0.992 | locus YKL085W, strain MDH1 (second series), active compounds read low 0.984 | locus YKL085W, strain MDH1, active compounds read low 0.984 | locus YKL190W, strain CNB1, active compounds read low 0.998 | locus YKR001C, strain vps1, active compounds read low 0.998 | locus YLR039C, strain RIC1, active compounds read low 1.06 | locus YLR058C, strain SHM2, active compounds read low 0.989 | locus YLR102C, strain apc9, active compounds read low 0.983 | locus YLR262C, strain YPT6, active compounds read low 1.02 | locus YLR268W, strain sec22, active compounds read low 0.992 | locus YLR330W, strain CHS5, active compounds read low 0.994 | locus YLR342W, strain FKS1 (second series), active compounds read low 0.968 | locus YLR371W, strain rom2, active compounds read low 0.977 | locus YLR418C, strain cdc73, active compounds read low 0.957 | locus YML016C, strain PPZ1, active compounds read low 0.99 | locus YML032C, strain rad52, active compounds read low 0.994 | locus YML124C, strain tub3, active compounds read low 0.989 | locus YMR078C, strain ctf18, active compounds read low 0.978 | locus YMR223W, strain ubp8, active compounds read low 0.964 | [3] 0.909 | locus YNL067W, strain RPL9B, active compounds read low 1.02 | locus YNL128W, strain TEP1, active compounds read low 0.995 | locus YNL153C, strain GIM3, active compounds read low 1.04 | locus YNL233W, strain BNI4, active compounds read low 1.01 | locus YNL250W, strain rad50, active compounds read low 0.981 | locus YNL271C, strain bni1, active compounds read low 0.991 | locus YNL298W, strain CLA4, active compounds read low 0.983 | locus YNL307C, strain MCK1, active compounds read low 0.981 | locus YNR052C, strain pop2, active compounds read low 0.991 | locus YOL006C, strain TOP1, active compounds read low 1.08 | locus YOL012C, strain htz1 0.929 | locus YOL147C, strain pex11, active compounds read low 0.988 | locus YOR061W, strain CKA2, active compounds read low 0.993 | locus YOR069W, strain VPS5, active compounds read low 0.988 | locus YOR136W, strain idh2, active compounds read low 0.987 | locus YOR144C, strain elg1, active compounds read low 0.977 | locus YOR184W, strain ser1, active compounds read low 0.971 | locus YOR316C, strain cot1, active compounds read low 0.986 | locus YPR119W, strain clb2, active compounds read low 0.984 | locus YPR141C, strain kar3, active compounds read low 0.984 | locus YPR163C, strain tif3, active compounds read low 0.979 | locus YPR167C, strain met16, active compounds read low 0.981 | strain wtn01, active compounds read low 1.01
